Inconclusive results are not listed. Calls of active or inactive are those of the source. Calls follow the shape of the dose curve; as a rule, active = well fitted cell-killing curve with a large enough effect; inconclusive = small, poorly fitted or top-dose-only effect, or effect the other way; inactive = no such curve, though single readings can be large or run the other way.
test: Viability qHTS for spleen associated tyrosine kinase inhibitor (SYKi) drug resistant MV4-11 cells (AID 1963824); settings: SYKi-resistant MV4-11 viability, CellTiter-Glo, 72 h; series mostly up to 45 µM; also: nearly all actives have a fitted effect of over 35% in size
Outline: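 SYK inhibitor-resistant MV4-11 AML cells, 500 per well, added to predispensed compounds and incubated 72 hr at 37 C, 5% CO2. Viability measured by CellTiter-Glo luminescence after 10 min at room temperature.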
Potency is read from the fitted curve at half-maximal effect.

Row | SMILES | Potency | viability, % of control
1 | CCOc1ccc(-n2c(C(C)N(Cc3cccnc3)C(=O)Cc3ccc(F)c(C(F)(F)F)c3)nc3ncccc3c2=O)cc1 (stereo not given) | 16.4 µM (active) | –
2 | O=C(NO)c1cnc(N2CCN(S(=O)(=O)c3ccc4ccccc4c3)CC2)nc1 | inactive | –
3 | COc1ccc(Oc2cc(C)c(-c3csc(NC(=O)c4ccncc4)n3)c(C)c2)cc1 | 0.092 µM (active) | –
4 | Cc1c(O)cc2c(c1O)COC1(O)CCCOC21 (stereo not given) | inactive | –
5 | C=CC(C)(C)c1[nH]c2cc3c(cc2c1CC1NC(=O)C2CCCN2C1=O)C=CC(C)(C)O3 (stereo not given) | inactive | –
6 | CCCn1cc2c(nc(NC(=O)Nc3ccc(OC)cc3)n3nc(-c4ccco4)nc23)n1 | inactive | –
7 | C=C(C)[C@H]1CC[C@]2(C(=O)O)CC[C@]3(C)C(CCC4[C@@]5(C)CCC(=O)C(C)(C)C5CC[C@]43C)C12 (stereo not given in full) | 1.42 µM (active) | –
8 | CC(=O)c1ccc2c(c1)N(CCCN(C)C)c1ccccc1S2 | 11.9 µM (active) | –
9 | CC(C)=CCC/C(C)=C/CC/C(C)=C/CC[C@]1(C)CCc2cc(O)cc(C)c2O1 | inactive | –
10 | N#Cc1cnc2c(Cl)cc(NCc3cn(CCN4CCCCCC4)nn3)cc2c1Nc1ccc(F)c(Cl)c1 | 13 µM (active) | –
11 | COC(=O)C1(C)c2[nH]c3ccccc3c2CCN1C(=O)CCl (stereo not given) | 2.91 µM (active) | –
12 | C[C@H]1CC[C@@]2(OC1)O[C@H]1CC3C4CC[C@H]5C[C@@H](O)CC[C@]5(C)C4CC(=O)[C@]3(C)[C@H]1[C@@H]2C (stereo not given in full) | inactive | –
13 | CC(C)S(=O)(=O)Nc1ccc(F)c(C(=O)c2c[nH]c3ncc(-c4cccnc4)cc23)c1F | 2.91 µM (active) | –
14 | CC(=O)c1ccc(O[C@@H]2O[C@H](CO)[C@@H](O)[C@H](O)[C@H]2O)cc1 | inactive | –
15 | NC(N)=NC(=O)c1cnn(-c2cccc3ncccc23)c1C1CC1 | 3.26 µM (active) | –
16 | O=C(Nc1ccc(Cl)cc1)C1CCCN(C(=O)c2cccc(-c3ccco3)c2)C1 (stereo not given) | 8.2 µM (active) | –
17 | C[C@@H]1O[C@@H](O[C@H]2[C@H](OC(=O)[C@]34CCC(C)(C)C[C@H]3C3=CCC5[C@@]6(C)C[C@H](O)[C@H](O[C@@H]7O[C@H](CO[C@@H]8OC[C@H](O)[C@H](O)[C@H]8O)[C@@H](O)[C@H](O)[C@H]7O)C(C)(C)C6CC[C@@]5(C)[C@]3(C)C[C@H]4O)OC[C@@H](O)[C@@H]2O)[C@H](O)[C@H](O[C@@H]2OC[C@](O)(CO)[C@H]2O)[C@H]1O[C@@H]1OC[C@H](O)[C@H](O[C@@H]2OC[C@@H](O)[C@H](O)[C@H]2O)[C@H]1O (stereo not given in full) | – | 85% [at 9.25 µM] (inactive)
18 | Cn1nc(C(C)(C)C)cc1C(=O)N[C@@H](Cc1cccc(Cl)c1)C(=O)NCC#N | 13 µM (active) | –
19 | CCC(O)C(C)C1CCC(C(C)C(=O)O)O1 (stereo not given) | inactive | –
20 | CN(C)c1nc(NC2CCC(NCCc3ccc(Br)cc3OC(F)(F)F)CC2)nc2ccccc12 (stereo not given) | 0.651 µM (active) | –

Row | SMILES | Potency | viability, % of control
21 | CCC/C=C/C(=O)O[C@H]1CC(C)(C)CC2[C@@]13[C@H](O)C[C@]1(C)[C@@]2(CCC2[C@@]4(C)CC[C@H](O[C@@H]5O[C@H](C(=O)O)[C@@H](O)[C@H](O[C@@H]6O[C@H](CO)[C@H](O)[C@H](O)[C@H]6O[C@@H]6O[C@@H](C)[C@H](O)[C@@H](O)[C@H]6O[C@@H]6OC[C@](O)(CO)[C@H]6O)[C@H]5O[C@@H]5O[C@H](CO)[C@H](O)[C@H](O)[C@H]5O)C(C)(C)C4CC[C@]21C)O[C@H]3O (stereo not given in full) | 2.75 µM (active) | –
22 | CC(C)n1cnc2c(-c3cnc(N)nc3)nc(N3CCOCC3)nc21 | 3.17 µM (active) | –
23 | CC[C@H]1OC(=O)[C@H](C)[C@@H](O[C@H]2C[C@@](C)(OC)[C@@H](O)[C@H](C)O2)[C@H](C)[C@@H](O[C@@H]2O[C@H](C)C[C@H](N(C)C)[C@H]2O)[C@@](C)(O)C[C@@H](C)[C@@H]2N[C@@H](COCCOC)OC([C@H]2C)[C@]1(C)O | inactive | –
24 | Cc1cc(C)c(NC(=O)N(Cc2ccc3c(c2)Cc2ccccc2-3)C2CCCCCC2)c(C)c1 | 16.4 µM (active) | –
25 | C=C1C(=O)O[C@@H]2C[C@H](C)[C@@H]3CC(=O)C(C)=C3C[C@H]12 | 1.16 µM (active) | –
26 | CN(C)C(=O)C(=O)c1cn(C)c2cc(Cl)c(C(=O)N3CCC(Cc4ccc(F)cc4)CC3)cc12 | 8.2 µM (active) | –
27 | Nc1nc2c(c(=O)[nH]1)N1CN(c3ccc(C(=O)N[C@@H](CCC(=O)O)C(=O)O)cc3)CC1CN2 (stereo not given in full) | 0.833 µM (active) | –
28 | O=C(Nc1ccc(S(=O)(=O)Nc2nccs2)cc1)c1cc(-c2ccccc2)nc2ccccc12 | 16.4 µM (active) | –
29 | Cn1c(=O)c2c(ncn2Cc2ccc(C(C)(C)C)cc2)n(C)c1=O | 1.16 µM (active) | –
30 | C=C(C(=O)O)[C@@H]1CC[C@@]2(C)CCC[C@@](C)(O)[C@@H]2C1 | inactive | –
31 | C[C@]12C=C[C@@]3(CCC4[C@](C)(CO)CCC[C@@]4(C)C3CC1)C2 (stereo not given in full) | 9.2 µM (active) | –
32 | Cc1ccc2c(Nc3ccc(Cl)cc3)nccc2c1Nc1ncccc1-c1ncnc2nc[nH]c12 | 2.31 µM (active) | –
33 | CS(=O)(=O)c1ccc([C@H](CC2CCCC2)C(=O)Nc2nccs2)cc1 | 13 µM (active) | –
34 | CN(C)CCOC(C)(c1ccccc1)c1ccc(Cl)cc1 (stereo not given) | 16.4 µM (active) | –
35 | CC(C)c1ccc(NC(=O)c2cccs2)c(-c2nc3ccccc3[nH]c2=O)c1 | 11.6 µM (active) | –
36 | C=C[C@]1(C)C[C@H](O)[C@H]2C(=C)C(=O)O[C@@H]2[C@H]1C(=C)CO | 14.6 µM (active) | –
37 | COc1ccc(Cl)cc1NC(=O)Nc1cc(C)nc2ccccc12 | 14.6 µM (active) | –
38 | C/C=C(/C)C(=O)OC1C=C2C3C(C)C(C)C(OC(=O)C(C)C(C)O)CC3(C)CCC2(C)C2(C)CC(OC(C)=O)C3C(C)(C)C(O)C(=O)CC3(C)C12 (stereo not given) | 4.32 µM (active) | –
39 | N=C1N=C(N)c2cc3ccccc3cc21 | 38.6 µM (active) | –
40 | C#Cc1cccc(Nc2ncnc3cc(OC)c(OC)cc23)c1 | 1.64 µM (active) | –

— PubChem BioAssay (NCATS)
